Each compound was assayed against NADPH oxidase 5 (Homo sapiens) (UniProt Q96PH1) (assay: NOX5-dependent H2O2 signal modulators, primary screen, NOX inhibitor project, cell-based, HEK293-NOX5, Amplex Red fluorescence (AID 1161)). Details: HEK293-NOX5, ionomycin, 45 min, higher = more signal.
Sequence of NADPH oxidase 5 (Homo sapiens) (Q96PH1 whole entry, looked up): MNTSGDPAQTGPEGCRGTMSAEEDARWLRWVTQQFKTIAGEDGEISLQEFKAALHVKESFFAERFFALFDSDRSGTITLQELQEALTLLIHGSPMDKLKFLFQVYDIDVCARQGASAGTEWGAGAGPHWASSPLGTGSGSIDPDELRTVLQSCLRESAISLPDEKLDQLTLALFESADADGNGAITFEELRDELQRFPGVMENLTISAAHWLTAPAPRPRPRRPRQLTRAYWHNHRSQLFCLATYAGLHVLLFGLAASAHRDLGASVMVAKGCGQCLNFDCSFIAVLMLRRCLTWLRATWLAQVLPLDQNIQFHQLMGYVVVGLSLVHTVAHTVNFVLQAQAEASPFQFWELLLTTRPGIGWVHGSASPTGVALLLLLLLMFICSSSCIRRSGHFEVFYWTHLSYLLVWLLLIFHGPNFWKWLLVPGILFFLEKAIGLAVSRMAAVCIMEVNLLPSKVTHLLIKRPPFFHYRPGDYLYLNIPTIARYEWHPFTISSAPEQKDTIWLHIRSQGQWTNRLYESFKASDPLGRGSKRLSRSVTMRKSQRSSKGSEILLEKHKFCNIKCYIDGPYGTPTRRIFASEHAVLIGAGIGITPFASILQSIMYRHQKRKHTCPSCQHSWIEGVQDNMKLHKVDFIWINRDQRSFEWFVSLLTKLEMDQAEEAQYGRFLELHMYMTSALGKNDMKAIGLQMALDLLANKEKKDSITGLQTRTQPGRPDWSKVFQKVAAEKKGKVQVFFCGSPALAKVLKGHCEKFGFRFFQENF

Structure (SMILES) | z-score
CCCCC(=C=CC[C@@H](O)c1ccc(OCCO)cc1)C[C@@H](O)COCc1ccccc1 | -2.45
O=C(O)[C@]1(Cc2ccccc2)N=C(c2ccc(OCCCO)cc2)O[C@@H]1c1ccccc1 | 0.914
CC(C)C(=C=CC[C@@H](O)c1ccccc1OCCO)C[C@@H](O)COCc1ccccc1 | -1.52
O=C1O[C@@H](c2ccccc2)[C@@H](c2ccccc2)N2[C@@H](c3ccc(O)cc3)[C@]3(C(=O)Nc4ccccc43)[C@@H](C(=O)Nc3nc4ccccc4s3)[C@H]12 | 0.933
O=C(N1CCCCC1)[C@@]1(Cc2ccccc2)COC(c2ccc(OCCCO)cc2)=N1 | -2.26
CO[C@H]1O[C@H](CO)[C@@H](OC(=O)Nc2ccc(C(F)(F)F)cc2)[C@H](OC(=O)Nc2ccc3c(c2)OCO3)[C@H]1OC(=O)Nc1ccc2c(c1)OCO2 | -1.82
COc1cc(CO)cc(I)c1O[C@H]1C=C(C(=O)NCCO)C[C@@H](NCc2ccccc2F)[C@@H]1O | -1.69
CCCNC(=O)[C@@]1(c2ccc([N+](=O)[O-])cc2)CC(=O)N(C2CCCCC2)[C@@H]1c1ccc(CO)cc1I | 1.16
CCOC(=CC(=O)OC)CC(O)c1cccc(Cl)c1 (stereo not drawn) | -0.131
Cc1ccc(S[C@]2(C(=O)NC(C)C)CC(=O)N(Cc3ccccc3C(F)(F)F)[C@@H]2c2ccc(CO)cc2I)cc1 | -1.78
CO[C@H]1O[C@H](CO)[C@@H](OC(=O)c2ccc(Br)cc2)[C@@H]2OC(=O)[C@@H](Cc3ccc4ccccc4c3)C/C=C/C[C@H](Cc3ccc4ccccc4c3)C(=O)O[C@@H]12 | -1.77
COC(=O)[C@@]1(Cc2ccc(OC)cc2)[C@H]2c3cc(C(=O)N(C)C)n(Cc4nc5ccccc5[nH]4)c3C[C@H]2CN1C(=O)c1ccccc1 | 2.4
COCCCNC(=O)[C@]1(Cc2ccccc2N=[N+]=[N-])N=C(c2ccc(OCCCO)cc2)O[C@@H]1c1ccccc1N=[N+]=[N-] | 1.71

Source: PubChem BioAssay
